Compound activity from PubChem.
HIF-2a inh: inhibitors of HIF-2a; hit rate 0.72% among 360,000; 786-0 RCC cells HIF-2a reporter, luciferase luminescence, overnight; inhibition, % at 18.8 µM;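 active means inhibition of the luminescence signal of 40% or more relative to plate controls, in a single-dose primary screen at 18.75 µM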
KKLEB cytotox: CF airway cell cytotoxicity counter-screen; KKLEB CF airway cells viability, ATPlite luminescence, overnight; stronger effect = lower value; cells stimulated with P. aeruginosa culture filtrate; activity change (cytotoxicity), % at 5 µM; hit rate 0.36% among 360,000; AID 602141;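 active means corrected activity change at or below -50% at 5 µM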
Peg3 prom inh: Peg3 promoter activity inhibition. inhibition, % at 20 µM. hit rate 1.7% among 360,000. HeLa PEG-Prom luciferase reporter, luminescence, overnight;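 active means inhibition of at least 50% at 20 µM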
CF NFkB block: cystic fibrosis NF-kB activation inhibition; KKLEB NF-kB-GFP reporter, PAF-induced, GFP fluorescence overnight; inhibition, % at 5 µM; hit rate 0.86% among 360,000; AID 588850;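 active means at least 50% inhibition at 5 µM, scaled per plate between neutral and stimulator controls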;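 further: PAF is a Pseudomonas aeruginosa culture filtrate used as stimulus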
MITF TRPM1 inh: reduces MITF-dependent TRPM1 promoter luciferase signal. AID 488899. hit rate 0.83% among 330,000. SK-MEL-5 TRPM1 promoter luciferase, 24 h. inhibition, % at 12.5 µM;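 active means mean inhibition across replicates of 60% or more, whatever share of single replicates reaches that level; inconclusive means some that reach 60%, reason not given; inactive means mean inhibition across replicates below 60%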
Shn3 inh set2: inhibitors of Schnurri-3 3'UTR reporter in osteoblasts | Clone20 osteoblast Shn3 3'UTR firefly luciferase, 24 h | inhibition, % at 12.5 µM | hit rate 0.52% among 360,000 | AID 588674;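 active means mean inhibition of at least 75% with every replicate also reaching 75%; inconclusive means mean inhibition at least 75% but some replicate below; inactive means mean inhibition below 75%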
Each line names hits and unclear results; the compound was inactive in the other large screens. Sampled rows, rich in hits. Any-hit rate of the full collection: about 2.8%.

CCN(CCNCC(O)COCc1ccc(Cl)cc1)c1cccc(C)c1 (stereo not given)	Peg3 prom inh 103.2
O=C(COC(=O)/C=C/c1cccc(C(F)(F)F)c1)NC(=O)NCc1ccco1	none
COc1cc(/C=C2\SC(=S)N(CCC(=O)N3CCN(C)CC3)C2=O)cc(OC)c1OC	none
O=C1C=CC(=O)N1Cc1ccccc1	Peg3 prom inh 104, CF NFkB block 76
CN(C)CCN(C(=O)c1ccc(S(=O)(=O)N(C)c2ccccc2)cc1)c1nc2cc3c(cc2s1)OCO3	none
Cc1cnc(NC(=O)c2sc3ccccc3c2Cl)s1	KKLEB cytotox -54
COc1ccc(NC(=O)CN(C)Cc2cccs2)cc1Cl	none
CN(C)c1ccc2nc3ccc(=O)cc-3sc2c1	CF NFkB block 51.5 (no result: MITF TRPM1 inh)
CCOC(=O)C1CCN(S(=O)(=O)CCNC(=O)c2ccc(F)cc2)CC1	none
CC(=O)c1cc(-c2ccc(F)cc2)n(CCC(=O)Nc2cccc(C)n2)c1C	none
COc1cc(/C=C2/SC(=Nc3ccc(O)cc3)NC2=O)ccc1O	CF NFkB block 71
O=C1C(Br)=C(c2ccccc2)C(c2ccccc2)=C1c1ccccc1	KKLEB cytotox -74.1, Peg3 prom inh 104.7, CF NFkB block 78.6, MITF TRPM1 inh 80.0, Shn3 inh set2 97.9
Cn1c(=O)c2c(nc(SCCN3CCOCC3)n2C)n(C)c1=O	none
CC(=O)c1cccc(NC(=O)CSc2nc3ccccc3c(=O)n2CCCN2CCOCC2)c1	none
CC(C)(C)c1nn(-c2ccccc2)c2[nH]c(=O)c(CNc3ccc4c(c3)OCCO4)cc12	CF NFkB block 57
Cc1cc(C)cc(OCC(=O)N/N=C/c2ccc([N+](=O)[O-])o2)c1	MITF TRPM1 inh 66
O=C1C(C2=C(O)c3ccccc3C2=O)=Nc2ccccc21	MITF TRPM1 inh 66
CN(C)C(=S)Oc1ccccc1C1(C)OCCO1	none (no result: MITF TRPM1 inh)
Cc1ccc(CNC(=O)c2oc3ccc(S(=O)(=O)N4CCOCC4)cc3c2C)cc1	none
CCCCC[n+]1ccn(C2=C([O-])c3ccccc3C(=O)/C2=N\S(=O)(=O)c2ccccc2)c1	MITF TRPM1 inh 94
CCN1/C(=C/C=C/C=C/C=C/c2sc3ccccc3[n+]2CC)Sc2ccccc21	MITF TRPM1 inh 94.8
COc1ccccc1/C=C/C(=O)c1cc(Br)ccc1OC(=O)c1ccco1	HIF-2a inh 87
CSCC[C@H](NS(=O)(=O)c1ccc(C(C)=O)cc1)c1nnc2ccccn12	none
O=C(N/N=C\C=C\c1ccc([N+](=O)[O-])o1)c1cccs1	MITF TRPM1 inh 83
Cc1ccc(-n2nc(C)c3c(-c4cccs4)c(C#N)c(N)nc32)cc1	Peg3 prom inh 86
Nc1nsc2ccccc12	Peg3 prom inh 51
O=C(CCCN1C(=O)/C(=C/c2cccs2)SC1=S)NNC(=O)c1ccc(F)cc1	HIF-2a inh 45.7
CN(C)CCCNc1c2c(nc3ccccc13)CCC2	none
CN(C)CCCN(C(=O)c1ccco1)c1nc2ccc(Br)cc2s1	Peg3 prom inh 51
CCOC1=C2[C@H](c3ccccc3Cl)N(S(=O)(=O)c3ccc(C)cc3)C[C@H]2C(C#N)(C#N)C(C#N)(C#N)C1	HIF-2a inh 61 (no result: MITF TRPM1 inh)
N#Cc1ccc(C(=O)CSc2n[nH]c(=O)n2-c2cccnc2)cc1	none (no result: MITF TRPM1 inh)
Cc1ccc(OCCNC(=O)c2ccccc2SCC(=O)N2CCCC2)cc1	none
Cc1noc(C)c1S(=O)(=O)Nc1ccc2c(c1)CC(=O)N([C@H](C)CO)C[C@H](C)[C@@H](CN(C)CC1CC1)O2	none
Cc1cccc(-c2noc(CCCC(=O)NC3CCCCC3)n2)c1	none
Cc1cccc2sc(N(CCCN(C)C)C(=O)c3nc4ccccc4s3)nc12	MITF TRPM1 inh 73
CC(C)(C)NCC(O)CON=C1c2ccccc2-c2ccccc21 (stereo not given)	Peg3 prom inh 84
NC1=NC2CS(=O)(=O)CC2S1 (stereo not given)	none
COc1ccc(NCc2n[nH]c(=O)c3ccccc23)cc1	none
COCCC1CCCCN1C(=O)c1cc(COc2ccc(C)nc2)on1 (stereo not given)	KKLEB cytotox -95, CF NFkB block 69
O=C(CSc1n[nH]c(-c2ccccn2)n1)Nc1ccc(Cl)cc1	Peg3 prom inh 53
CCN(CC)CCNC(=O)CCc1c(C)nc2c(c(C)nn2-c2ccc(C)c(C)c2)c1C	Peg3 prom inh 82
CC(C)(C)OC(=O)[C@H](Cc1ccccc1)NC(=O)c1[nH]cnc1C(=O)Nc1cccc(Cl)c1	none
COc1ccc(C(=O)/C=C2\Sc3ccccc3N2C)cc1	none
COc1cc(OC)nc(Nc2nc(C(N)Cc3ccc(Cl)cc3)cs2)n1 (stereo not given)	Peg3 prom inh 99 (no result: MITF TRPM1 inh)
CC1C(=O)N(Cc2cn(CCC3OCCCO3)nn2)CCS(=O)(=O)N1Cc1ccc(-c2ccc(Cl)c(Cl)c2)cc1 (stereo not given)	Shn3 inh set2 92 (no result: MITF TRPM1 inh)
COc1ccc(Oc2nc(-c3ccccn3)ncc2OC)cc1	none
CCOCc1c(C(=O)NCC(c2ccco2)N2CCCC2)oc2ccccc12 (stereo not given)	none
O=C(Nc1ccc(Cl)cc1)Nc1ccccc1Sc1ncc([N+](=O)[O-])s1	none
C=CCNc1nc(NCc2ccc(N(C)C)cc2)c2sc(-c3ccccc3)cc2n1	Peg3 prom inh 70 (no result: MITF TRPM1 inh)
CC1CCC/C(=C\c2ccc(O)cc2)C1=O (stereo not given)	none
COc1cnc(-c2ccccn2)nc1N(C)C	Shn3 inh set2 89
CC12CCC(=O)C=C1CCC1C2C(O)CC2(C)C1CCC2(O)C(=O)CO (stereo not given)	CF NFkB block 61
CCCc1nnc(NC(=O)CS(=O)(=O)c2ccc(C)cc2)s1	none
COc1ccc(C(CC(=O)O)NC(=O)COc2cc(C)ccc2C)cc1OC (stereo not given)	none
CCCCCCCn1c2c(c(=N)c3ccccc31)CCC2	MITF TRPM1 inh 86, Shn3 inh set2 97
O=C(N/N=C/c1ccccc1)c1c(O)c2ccccc2[nH]c1=O	none
Cc1ccc(CNC(=O)COc2ccc(S(=O)(=O)N3CCOCC3)cc2)cc1	none
Cc1ccc(NS(=O)(=O)c2cccc(C(=O)Nc3cccnc3)c2)c(C)c1	none
O=C(COc1ccc(Cl)cc1)N(Cc1ccccc1)c1nc(-c2ccccc2)cs1	Peg3 prom inh 55
CCCOCCOC(=O)c1[nH]c2c(c1C)C(=O)CC(c1cc(OC)ccc1OC)C2 (stereo not given)	CF NFkB block 54
O=C(CCl)N1c2ccccc2SCC1c1ccccc1 (stereo not given)	Peg3 prom inh 68, MITF TRPM1 inh 79
